Reference: the antibiotic and cytotoxicity screens of Wong et al. (2023)
Among all 39,000 compounds or so, about 3,300 (8.5%) were called active. Only a selection was taken, and actives are over-represented in it overall.

The compounds below were run on HepG2 (assay: cytotoxicity call (relative viability < 0.9)). Conditions: 10 µM.
With `C[C@H]1CN([C@@H](C)CO)C(=O)Cc2cc(NC(=O)CCCCCC(=O)Nc3ccccc3N)ccc2O[C@H]1CN(C)Cc1ccccc1` the cytotoxicity call was “inactive”.
With `CC(C)NC(=O)Nc1cccc2c1O[C@@H](CN(C)Cc1ccc(Oc3ccccc3)cc1)[C@@H](C)CN([C@@H](C)CO)C2=O` the cytotoxicity call was “inactive”.
`COc1cccc(NC(=O)N(C)C[C@@H]2Oc3cc(C#CC4(O)CCCC4)ccc3S(=O)(=O)N([C@@H](C)CO)C[C@H]2C)c1` was tested, and the cytotoxicity call was “inactive”.
With `CO[C@H]1CN(C)C(=O)c2ccc(NC(=O)Nc3ccccc3F)cc2OC[C@H](C)N(Cc2ccccc2C(=O)O)C[C@@H]1C` the cytotoxicity call was “inactive”.
With `COc1ccc(S(=O)(=O)N(C)C[C@H]2Oc3ccc(NS(=O)(=O)c4ccc(C)cc4)cc3C(=O)N([C@H](C)CO)C[C@H]2C)cc1` the cytotoxicity call was “inactive”.
For `COc1ccc(NC(=O)N(C)C[C@H]2OCCCC[C@H](C)Oc3ccc(NC(=O)Nc4ccc(F)cc4)cc3C(=O)N([C@@H](C)CO)C[C@H]2C)cc1`, the cytotoxicity call was “inactive”.
`C[C@H](CO)N1C[C@H](C)[C@H](CN(C)Cc2ccc(C(=O)Nc3ccccc3N)cc2)Oc2ccc(NC(=O)Nc3ccc(F)cc3)cc2C1=O` was tested, and the cytotoxicity call was “inactive”.
In the case of `COc1ccc(C#Cc2ccc3c(c2)[C@]2(C(=O)N3)[C@H](C(=O)O)[C@H]3C(=O)O[C@H](c4ccccc4)[C@H](c4ccccc4)N3[C@@H]2c2ccccc2OCCO)cc1`, the cytotoxicity call is reported as “inactive”.
In the case of `C[C@H]1CN([C@@H](C)CO)C(=O)Cc2cc(NC(=O)Cc3cn(C)c4ccccc34)ccc2O[C@H]1CN(C)Cc1ccc(Oc2ccccc2)cc1`, the cytotoxicity call is reported as “active”.
`C[C@H]1CCCCO[C@@H](CN(C)S(=O)(=O)c2ccc(Cl)cc2)[C@@H](C)CN([C@@H](C)CO)C(=O)c2cc(NS(=O)(=O)c3ccc(Cl)cc3)ccc2O1` was tested, and the cytotoxicity call was “inactive”.
In the case of `O=C1CN(S(=O)(=O)Cc2ccccc2)C[C@H]2[C@H](c3ccc(C#Cc4ccc(F)cc4)cc3)[C@@H](CO)N12`, the cytotoxicity call is reported as “inactive”.
In the case of `O=C1c2c(O)cccc2C(C2OC(CO)C(O)C(O)C2O)c2cc(CO)cc(O)c21` (centres undefined), the cytotoxicity call is reported as “active”.
For `C[C@H](CO)N1C[C@H](C)[C@@H](CN(C)C(=O)Nc2cccc3ccccc23)OCc2cn(nn2)CCCC1=O`, the cytotoxicity call was “inactive”.
`C[C@@H]1CN([C@H](C)CO)C(=O)c2cccc(NC(=O)Nc3ccc(F)cc3)c2O[C@H]1CN(C)Cc1ccc(C(F)(F)F)cc1` was tested, and the cytotoxicity call was “inactive”.
`CC(C)NC(=O)Nc1ccc2c(c1)CC(=O)N([C@H](C)CO)C[C@H](C)[C@@H](CN(C)S(=O)(=O)c1cn(C)cn1)O2` was tested, and the cytotoxicity call was “inactive”.
For `Cc1ccc(S(=O)(=O)N(C)C[C@@H]2Oc3c(NC(=O)Nc4cccc5ccccc45)cccc3C(=O)N([C@@H](C)CO)C[C@H]2C)cc1`, the cytotoxicity call was “inactive”.
For `CCC(=O)N1Cc2cc(C(=O)Nc3nccs3)nc(-c3cccc(-c4ccccc4OC)c3)c2[C@H]1CCO`, the cytotoxicity call was “inactive”.
`C[C@H]1CN([C@@H](C)CO)C(=O)Cc2cc(NC(=O)Nc3ccc(C(F)(F)F)cc3)ccc2O[C@H]1CN(C)S(=O)(=O)c1ccc(Cl)cc1` was tested, and the cytotoxicity call was “active”.
With `NCCN1C(=O)c2[nH]nc(-c3ccccc3)c2[C@H]1c1ccccc1` the cytotoxicity call was “active”.
For `C[C@@H]1CN([C@H](C)CO)C(=O)Cc2cc(NC(=O)Nc3ccc(C(F)(F)F)cc3)ccc2O[C@H]1CN(C)S(C)(=O)=O`, the cytotoxicity call was “inactive”.
With `C[C@@H]1CN([C@@H](C)CO)S(=O)(=O)c2ccc(C#CCN(C)C)cc2O[C@H]1CN(C)Cc1ccccn1` the cytotoxicity call was “inactive”.
For `O=C(C[C@@H]1CC[C@@H](NC(=O)CN2CCOCC2)[C@H](CO)O1)NCc1cccc(F)c1`, the cytotoxicity call was “inactive”.
`C[C@@H]1CN([C@H](C)CO)C(=O)c2cc(NC(=O)C3CCCCC3)ccc2O[C@@H](C)CCCCO[C@H]1CN(C)C(=O)Nc1ccccc1` was tested, and the cytotoxicity call was “inactive”.
For `NCC[C@H]1CC[C@@H](NC(=O)C2CCCC2)[C@@H](CO)O1`, the cytotoxicity call was “inactive”.
With `O=C(NCCCO)c1cc2ccccc2oc1=O` the cytotoxicity call was “inactive”.
`C[C@@H]1CCCCO[C@H](CN(C)C(=O)C2CCCCC2)[C@@H](C)CN([C@@H](C)CO)C(=O)c2cc(NC(=O)Nc3ccc(F)cc3)ccc2O1` was tested, and the cytotoxicity call was “active”.
With `Cc1cc(C(=O)Nc2cccc3c2O[C@H](CN(C)S(=O)(=O)c2ccc(Cl)cc2)[C@@H](C)CN([C@H](C)CO)C3=O)n(C)n1` the cytotoxicity call was “inactive”.
In the case of `Cc1noc(C)c1S(=O)(=O)N(C)C[C@H]1Oc2ccc(NC(=O)c3ccncc3)cc2C(=O)N([C@H](C)CO)C[C@@H]1C`, the cytotoxicity call is reported as “inactive”.
In the case of `C[C@@H]1CN([C@H](C)CO)C(=O)Cc2cc(NS(C)(=O)=O)ccc2O[C@@H]1CN(C)Cc1ccc(C(F)(F)F)cc1`, the cytotoxicity call is reported as “inactive”.
In the case of `COc1cccc(C(=O)Nc2ccc3c(c2)C(=O)N(C)[C@@H]2CC[C@H](CC(=O)NCC4CC4)O[C@@H]2CO3)c1`, the cytotoxicity call is reported as “active”.
In the case of `COc1ccc(NC(=O)Nc2ccc3c(c2)CC(=O)N([C@H](C)CO)C[C@@H](C)[C@@H](CN(C)S(=O)(=O)c2cn(C)cn2)O3)cc1`, the cytotoxicity call is reported as “inactive”.
In the case of `Cc1noc(C)c1NC(=O)Nc1ccc2c(c1)CC(=O)N([C@@H](C)CO)C[C@H](C)[C@@H](CN(C)S(C)(=O)=O)O2`, the cytotoxicity call is reported as “inactive”.
With `O=C(CN1CCOCC1)NCC[C@@H]1CC[C@@H](NC(=O)c2ccc3c(c2)OCO3)[C@H](CO)O1` the cytotoxicity call was “inactive”.
For `O=C1OC2(c3ccccc31)c1cc(I)c(O)c(I)c1Oc1c2cc(I)c(O)c1I`, the cytotoxicity call was “active”.
`C[C@@H]1CN([C@@H](C)CO)C(=O)c2cccc(NS(=O)(=O)c3ccc(F)cc3)c2O[C@H]1CN(C)Cc1ccc(-c2ccccc2)cc1` was tested, and the cytotoxicity call was “inactive”.
For `CCCCOc1cc(C(=O)OCCN(CC)CC)ccc1N.Cl`, the cytotoxicity call was “inactive”.
With `C[C@@H]1CN([C@@H](C)CO)C(=O)c2cccc(NC(=O)CCCCCC(=O)Nc3ccccc3N)c2O[C@H]1CN(C)Cc1ccc(-c2ccccc2)cc1` the cytotoxicity call was “inactive”.
For `O=C(O)c1cc2n(n1)CCC2`, the cytotoxicity call was “inactive”.
For `O=C(CCCCCNC(=O)OCc1ccc(CO[C@@H]2C[C@H](C3CCCCC3)C=C(C(=O)N3CCCCCCC3)O2)cc1)NO`, the cytotoxicity call was “inactive”.
For `CC(C)CC#Cc1ccc2c(c1)O[C@H](CN(C)Cc1cncnc1)[C@H](C)CN([C@@H](C)CO)S2(=O)=O`, the cytotoxicity call was “inactive”.
`N[C@H]1CCCC[C@@H]1N1C(=O)CSC1=O` was tested, and the cytotoxicity call was “inactive”.
`C[C@H](CO)N1C[C@H](C)[C@H](CN(C)Cc2ccc(-c3ccccc3)cc2)Oc2ccc(NC(=O)Cc3cn(C)c4ccccc34)cc2CC1=O` was tested, and the cytotoxicity call was “inactive”.
`C[C@@H]1CN([C@@H](C)CO)C(=O)Cc2cc(NC(=O)Nc3ccccc3)ccc2O[C@@H]1CN(C)Cc1ccc(Cl)c(Cl)c1` was tested, and the cytotoxicity call was “active”.
With `O=C(CN1CCOCC1)N[C@H]1CC[C@@H](CCNC(=O)C2CCC2)O[C@@H]1CO` the cytotoxicity call was “inactive”.
